Source: PubChem BioAssay AID504339 (National Center for Advancing Translational Sciences (NCATS), 2011)
Screen size: about 390,000 compounds; about 17,000 (4.4%) were called active. Roughly 8% stayed inconclusive and do not appear here. The entries come from a sample that favours actives as a whole. A call without a number means that no potency is given here. A number with no mark means an inactive call. Calls follow the shape of the dose curve; as a rule, active = well fitted inhibition curve with a large enough effect; inconclusive = small, poorly fitted or top-dose-only effect; inactive = no such curve, though single readings can be large or run the other way.

target: Lysine-specific demethylase 4A (Homo sapiens) (UniProt O75164); assay: qHTS Assay for Inhibitors of JMJD2A-Tudor Domain; conditions: AlphaScreen JMJD2A-Tudor / H3K4me3 peptide binding; series mostly up to 114 µM; also: nearly all actives have a fitted effect of over 50% in size
Sequence (O75164 whole entry, looked up, the tested form may be a part): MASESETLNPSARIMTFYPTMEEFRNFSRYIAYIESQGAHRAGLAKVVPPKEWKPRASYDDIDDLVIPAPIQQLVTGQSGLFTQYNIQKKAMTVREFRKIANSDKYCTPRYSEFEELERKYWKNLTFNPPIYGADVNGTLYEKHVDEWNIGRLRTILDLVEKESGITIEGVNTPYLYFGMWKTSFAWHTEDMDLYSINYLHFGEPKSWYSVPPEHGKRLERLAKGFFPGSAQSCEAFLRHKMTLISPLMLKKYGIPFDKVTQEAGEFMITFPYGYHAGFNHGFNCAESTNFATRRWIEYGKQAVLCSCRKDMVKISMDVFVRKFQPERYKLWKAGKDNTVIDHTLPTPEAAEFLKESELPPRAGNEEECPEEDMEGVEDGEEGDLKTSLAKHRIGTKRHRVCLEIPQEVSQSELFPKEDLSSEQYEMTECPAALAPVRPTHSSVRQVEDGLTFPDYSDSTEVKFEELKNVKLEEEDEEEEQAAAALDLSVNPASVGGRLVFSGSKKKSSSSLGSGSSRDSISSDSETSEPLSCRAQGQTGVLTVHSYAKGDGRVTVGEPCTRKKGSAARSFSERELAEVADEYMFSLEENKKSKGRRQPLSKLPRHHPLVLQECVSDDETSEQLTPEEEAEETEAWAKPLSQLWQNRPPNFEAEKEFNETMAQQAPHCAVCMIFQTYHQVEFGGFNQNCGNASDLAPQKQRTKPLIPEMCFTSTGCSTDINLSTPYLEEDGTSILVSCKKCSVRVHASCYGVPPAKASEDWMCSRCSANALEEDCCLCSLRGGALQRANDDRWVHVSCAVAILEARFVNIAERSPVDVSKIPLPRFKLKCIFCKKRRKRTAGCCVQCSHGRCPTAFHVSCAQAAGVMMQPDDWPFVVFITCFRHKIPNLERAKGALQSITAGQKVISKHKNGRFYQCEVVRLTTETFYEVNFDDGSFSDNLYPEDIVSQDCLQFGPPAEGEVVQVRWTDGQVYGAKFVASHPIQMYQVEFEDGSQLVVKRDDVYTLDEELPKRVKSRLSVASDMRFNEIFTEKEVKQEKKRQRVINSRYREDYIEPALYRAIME
Potency is read from the fitted curve at half-maximal effect.

Structure (SMILES)	Potency	activity change, negative = inhibition
O=C(c1ccc2c(c1)N(Cc1ccc(F)cc1)C(=O)c1ccccc1S2(=O)=O)N1CCN(c2ccccn2)CC1	inactive	
COc1ccc(-c2cc(-c3nc(-c4cc(OC)c(OC)c(OC)c4)no3)[nH]n2)c(OC)c1	inactive	
O=[S+]([O-])(c1ccc2c(c1)OCCO2)N1CCN([S+](=O)([O-])c2c(Cl)cc(Cl)cc2Br)CC1	inactive	
Cc1cc(C(=O)OCC(=O)Nc2nnc(C(C)C)s2)c2ccccc2n1	inactive	
COc1ccc(S(=O)(=O)Nc2ccc3cn[nH]c3c2)cc1[N+](=O)[O-]	inactive	
CCOC(=O)c1ccc(NC(=O)C2CC(=O)Nc3nc4ccccc4n32)cc1 (centres undefined)	inactive	
O=C1Nc2ccc(Br)cc2/C1=N/N=C/C1=C(N2CCOCC2)C(=C\c2ccccc2)/CC1	5.01 µM (active)	
COc1ccc(Cc2nc3ccc(C(=O)NCc4ccc(OC)cc4OC)cc3o2)cc1	inactive	
O=C(Nc1nc(-c2ccco2)c(-c2ccco2)s1)c1ccco1	50.1 µM (active)	
Cc1cc(NC(=O)c2ccc(-c3ccc(Cl)cc3)o2)cc(-c2nc3ncccc3o2)c1O	inactive	
Cc1cccc(C2c3[nH]c4ccccc4c3CCN2C(=O)c2cc(-c3cccn3C)n[nH]2)n1 (centres undefined)	56.2 µM (active)	
CCCN(CCC)C(=O)C(Cc1ccccc1)NS(=O)(=O)c1ccc2c(c1)c(=O)n(C)c(=O)n2C (centres undefined)	inactive	
Cc1cccn2c(=O)c3cc(C(=O)NC(C)c4ccccc4)c(=N)n(CCCO)c3nc12 (centres undefined)	inactive	
COc1ccc(NC(=O)CSc2nc3ccccc3n2CC(=O)N2CCCCC2C)cc1 (centres undefined)	inactive	
CCOC(=O)c1c(NC(=O)CSc2nccc(=O)[nH]2)sc(C)c1C	inactive	
COc1ccc(Cn2c(=O)c3oc4ccccc4c3n(CC(=O)Nc3ccc(F)cc3F)c2=O)cc1	inactive	
CCCn1c2ccccc2c2cnn(CC(=O)N3CCCC(C(=O)OCC)C3)c(=O)c21 (centres undefined)	79.4 µM (active)	
COc1ccc(-c2cc(C(F)(F)F)nc(SCC(=O)N(C)Cc3ccccc3)n2)cc1OC	inactive	
O=C(O)/C(=C/c1cccnc1)NC(=O)c1ccccc1	inactive	
Cc1nnc(SCc2cc(=O)c3cc(F)ccc3[nH]2)n1C	inactive	
COc1ccccc1C(=O)NCCn1cc(SCc2ccccc2Cl)c2ccccc21	inactive	
CC(O)CN(Cc1ccc(Cl)cc1)CC(C)O (centres undefined)	8.91 µM (active)	
CCn1c(SCc2cccc(C(=O)O)c2)nnc1-c1ccc(Cl)cc1	inactive	
Cc1ccc(-n2c(C)cc(/C=C(\C#N)C(=O)NCC3CCCO3)c2C)cc1 (centres undefined)	50.1 µM (active)	
COc1ccc(C(=O)c2oc3ccc(Br)cc3c2NC(C)=O)cc1	inactive	

Structure (SMILES)	Potency	activity change, negative = inhibition
Cc1ccccc1CN1C[C@@H]2C[C@@H](c3ccc4nsnc4c3)N3CCC[C@@]23C1=O	inactive	
COc1ccc(-c2onc(C)c2C)cc1S(=O)(=O)NCCc1ccccc1	inactive	
CCOC(=O)c1c(C)[nH]c(C)c1S(=O)(=O)N(C)CC(=O)N1CCN(c2ccccc2)CC1	inactive	
CC(CNC(=O)Cn1cnc2c(OCc3ccccc3)ncnc21)c1ccccc1 (centres undefined)	inactive	
COc1ccc(CNC(=O)C2CCCC2)cc1	inactive	
COc1ccc2[nH]cc(CCN3C(=O)c4ccc(C(=O)O)cc4C3=O)c2c1	inactive	
CCOC(=O)c1cc2c(=O)n3ccccc3nc2n(CCCOC)c1=NC(=O)C(C)(C)Oc1ccc(Cl)cc1	inactive	
COc1ccccc1-n1c(-c2ccc(C)cc2)cn2c3c(=O)n(C)c(=O)n(C)c3nc12	inactive	
O=C(COC(=O)c1ccccc1)c1ccc2c(c1)OCCO2	inactive	
COc1ccc(N2CCN(S(=O)(=O)c3ccc(-c4coc(C)n4)cc3)CC2)cc1	inactive	
COc1ccc(NC(=O)CN(C)C(=O)c2ccc(NC3CC3)c([N+](=O)[O-])c2)cc1	inactive	
CCn1c(SCC(=O)NC2CCCC2)nnc1-c1ccoc1C	inactive	
CCOC(=O)C1CCCN(C(=O)c2ccc3c(c2)sc2nc(-c4ccc(CC)cc4)cn23)C1 (centres undefined)	inactive	
CCOC(=O)N1CCN(C(=O)C2CCN(S(=O)(=O)c3cc(Cl)ccc3OCC)CC2)CC1	inactive	
Cc1ccc(NC(=O)Nc2sc3nc4n(c(=O)c3c2C)CCC(C)CC4)c(Cl)c1 (centres undefined)	inactive	
C#CCOCCOCCOCCNc1nc(N2CCN(C(=O)[C@H](C(C)C)n3cc(CCO)nn3)CC2)nc(N2CCN(C(=O)[C@H](C(C)C)n3cc(CCO)nn3)CC2)n1	inactive	
CCOc1ncccc1C(=O)NNC(=O)c1cccc(S(=O)(=O)Nc2ccccc2OC)c1	inactive	
COc1ccc(-c2cc(C(=O)NC(C(=O)O)C(C)C)c(C)o2)cc1OC (centres undefined)	inactive	
CCOc1ccc(NC(=O)CSc2c3c(nc4ccccc24)CCCC3)cc1	inactive	
C#CCOc1ccccc1/C=C1/C(=O)ON=C1C	inactive	
Cc1ccccc1C(=O)Nc1ccc(N2CCCCCC2)cc1	14.1 µM (active)	
CC(=O)Nc1ccc(NC(=O)c2cc3sccc3n2Cc2ccc(F)cc2)cc1	inactive	
O=C(CSc1ncc(CO)n1Cc1ccc(F)cc1)NCc1ccco1	inactive	
COc1cc(/C=N/NC(=O)c2ccoc2C)ccc1OCCN1CCCCC1	inactive	
COCCNS(=O)(=O)c1cc(-c2nn3c(C)nnc3c3ccccc23)ccc1C	inactive	

Structure (SMILES)	Potency	activity change, negative = inhibition
O=C(COC(=O)Cc1ccc(F)cc1)Nc1cc(S(=O)(=O)N2CCOCC2)ccc1N1CCCC1	inactive	
COc1ccc(CN2CCCC(C(=O)N3CCCCC3)C2)cc1 (centres undefined)	79.4 µM (active)	
COc1ccccc1N1CCN(C(CNC(=O)C(=O)NCc2ccc(C)cc2)c2cccnc2)CC1 (centres undefined)	inactive	
Cc1ccc(-c2nc(Cn3c(=O)cc(-c4ccccc4)c4c(C)nn(C)c43)c(C)o2)cc1	inactive	
COc1ccccc1CNc1ccc(-c2nc(-c3ccccc3C)no2)cc1[N+](=O)[O-]	inactive	
O=C(NCCS(=O)(=O)N1CCN(c2ccc(F)cc2)CC1)c1ccccc1Br	inactive	
CCC(=O)N1CCc2cc(Br)cc(S(=O)(=O)Nc3ccc(C)cc3C)c21	inactive	
CCOc1ccc(N2CC(C(=O)NCc3ccccn3)CC2=O)cc1 (centres undefined)	inactive	
CCN1CCN(CCCCOc2ccccc2F)CC1	0.794 µM (active)	
COc1ccc(-n2c(C)cc(C(=O)CSc3nnc(-c4cccs4)o3)c2C)cc1	56.2 µM (active)	
Cc1ccc(C(=O)CC2(O)C(=O)N(CCc3ccccc3)c3ccc(Br)cc32)cc1 (centres undefined)	inactive	
O=C(c1ccc(S(=O)(=O)NCc2ccco2)cc1)N1CCN(c2ccccc2)CC1	inactive	
O=C(c1cccc(Cl)c1)N1CCN(Cc2ccccc2)CC1	inactive	
COc1ccccc1Nc1c2c(nc3ccc(NC(=O)/C=C/c4cc(OC)c(OC)c(OC)c4)cc13)CCCC2	15.8 µM (active)	
CC(C)n1cnc2c(NCc3ccccc3)cc(OCC3CCN(C)CC3)cc21	39.8 µM (active)	
CCCCn1c(CNC(=O)C23CC4CC(CC(C4)C2)C3)nnc1SCC(=O)Nc1ccc(C)cc1	inactive	
COc1ccc(Cn2c(=O)n(-c3ccccc3C)c(=O)c3c4c(sc32)CN(C(C)=O)CC4)cc1	inactive	
CCn1cc(C(=O)NCCc2ccccc2)c(=O)c2cc(S(=O)(=O)N3CCCCCC3)ccc21	inactive	
CC(=O)NC1CCN(CC(=O)Nc2nccs2)CC1	31.6 µM (active)	
O=C(c1ccc(CS(=O)(=O)c2ccccc2)o1)N1CCN(c2ccccc2)CC1	56.2 µM (active)	
Cn1c(=O)c2c(nc(Oc3ccc(C#N)cc3)n2Cc2ccc(Cl)cc2Cl)n(C)c1=O	inactive	
CN1CCOc2cc(S(=O)(=O)N3CCN(S(=O)(=O)c4c(F)cccc4F)CC3)cnc21	inactive	
COc1ccc(C/C(N)=N/OC(=O)c2ccco2)cc1OC	44.7 µM (active)	
CC(=O)Nc1ccc(NC(=O)CS(=O)(=O)c2cn(CC(=O)N3CCCCC3)c3ccccc23)cc1	inactive	
O=C(NC1=NCCS1)[C@H](Cc1ccccc1)N1C(=O)c2ccccc2C1=O	inactive	

Structure (SMILES)	Potency	activity change, negative = inhibition
COc1cccc2cc(-c3cc(=O)oc4cc(C)c(O)cc34)oc12	inactive	
CCOC(=O)c1ccc(NC(=O)C2CC(=O)N(c3ccc4c(c3)OCCO4)C2)cc1 (centres undefined)	inactive	
Cc1ccc(NC(=O)CNCc2ccccn2)cc1S(=O)(=O)N(C)C	56.2 µM (active)	
CN1CCN(CC(O)COCc2ccc3c(c2)OCO3)CC1 (centres undefined)	inactive	
Cc1n[nH]c(=O)n1-c1ccc(C(C)C)cc1	inactive	
Cc1ccc(S(=O)(=O)N/N=C\c2cc3c(cc2[N+](=O)[O-])OCO3)cc1	inactive	
CSc1ccc(C2c3c(oc4ccccc4c3=O)C(=O)N2CCCN2CCOCC2)cc1 (centres undefined)	inactive	
Cc1ccc(-c2cc(-c3coc4ccccc4c3=O)c3c(n2)-c2cc(Cl)ccc2OC3)cc1	inactive	
COc1ccc(NC(=O)N2CCCn3nc(C)cc32)cc1OC	inactive	
CCOC(=O)c1c(NC(=O)CSc2nnc(CN3CCOCC3)n2C)sc2c1CCCC2	inactive	
CCCCCCn1nnc2sc(-c3ccccc3)cc2c1=O	inactive	
CCOC(=O)c1ccc(NC(=O)CSc2nc3c([nH]c4ccccc43)c(=O)n2C)cc1	inactive	
Cc1cc(C)c(NC(=O)CN2C(=O)c3cccnc3Oc3ccc(Cl)cc32)c(C)c1	inactive	
O=C(CSc1nccn1Cc1ccc(Cl)cc1)NCc1ccccc1	inactive	
Cn1c(=O)c2c(nc(SCC(=O)Nc3ccc(F)cc3)n2Cc2ccc(Cl)cc2)n(C)c1=O	inactive	
Cc1nnc(NCc2ccccc2)c2c1nnn2Cc1ccc(F)cc1	inactive	
CCC(C)NCCOCCOc1ccc(Br)cc1C (centres undefined)	28.2 µM (active)	
O=C(CSc1cccc2cccnc12)N/N=C/c1cccnc1	inactive	
O=C(/C=C/c1ccccc1)N1CCN(Cc2cc(=O)n3nc(-c4ccccc4F)sc3n2)CC1	inactive	
CCCCOCCCNC(=O)c1ccccc1OCC	inactive	
CCC(=C/c1sc2ccc3ccccc3c2[n+]1C)/C=C1\Sc2ccc3ccccc3c2N1C	50.1 µM (active)	
CC1CCCCN1S(=O)(=O)c1ccc(C(=O)Nc2nnc(-c3cccs3)o2)cc1 (centres undefined)		-1.53% [at 11.4 µM]
O=C(CCn1c(=S)[nH]c2ccccc2c1=O)NCCCN1CCCC1=O	17.8 µM (active)	
O=C(CN1CCCCCC1)Nc1c(Cl)cc(Cl)cc1Cl	inactive	
